# Laboratory results taken from PubChem BioAssay AID1508600 (Functional Genomics Laboratory (NCATS/FGL), 2020).
# Hit rate of the full screen: of about 53,000 sequences, about 3,700 (7%) were called active.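 The calls were made as follows: active = gene knockdowns whose robust z-score for IL-1 alpha signal is at least 2 or at most -2, so actives lie on both sides; inactive = the rest.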 The entries come from a sample that favours actives as a whole.
# Assay: Components of the Cytosolic LPS Sensing Pathway: Gene Identification via Genome-wide siRNA Screen
# Conditions: RAW264.7 macrophages, IL-1a HTRF, actives lie on both sides, screened at 100 nM (by protocol), cells primed 5 h with Pam3CSK4 first
# Text: Non-canonical inflammasome activation by cytosolic LPS is a critical component of the host response to Gram-negative bacterial infection, however we lack a comprehensive understanding of the cellular processes that control this pathway. Here we describe a genome-wide siRNA screen to identify genes regulating the mouse macrophage IL-1 alpha response to cytosolic LPS.
# RAW264.7 cells were maintained in complete DMEM media, comprising DMEM with 4.5 g/L glucose, 10% FBS (Gemini Bio-Products, West Sacramento, CA), 2 mM Glutamine (Lonza) and 20 mM HEPES (Lonza), hereafter complete DMEM.
# The RNAi screen was conducted in 384-well format using the Ambion Silencer Mouse Genome siRNA Library (#4391425), which consists of three unique, nonoverlapping, nonpooled siRNAs for each of 17,000 gene targets. siRNA reagents ([…]) were stamped into 384-well white flat-bottom microplates (Corning, 3570) using a Velocity11 VPrep liquid handling system (Agilent) integrated into a BioCel robotic platform (Agilent) in columns 1-22, leaving columns 23-24 empty for negative (Ambion, Negative control #1) and positive (mouse Casp4) controls, respectively. The median value of each plate's negative control column was used to normalize sample wells, and the positive control was used to assess transfection efficiency and assay performance.
# Lipofectamine RNAiMAX Transfection Reagent ([…]; Invitrogen) was added in […] serum-free, antibiotic-free media to plate wells using a Thermo Scientific Matrix WellMate and Microplate Stacker. Plates were incubated for 45 min at room temperature to allow for the sufficient formation of siRNA-lipid complexes. Cells were seeded at a density of 1x10^4 cells per well in 20 microL media containing 20% (vol/vol) FBS without antibiotics. The final concentration of siRNA in each well was 100 nM. Cells were cultured for 48h at 37 degrees C in 5% CO2 before addition of […] of TLR ligand Pam3CSK4 for 5 hours. The medium was then removed, replaced with […] growth media and cell were transfected with […] of LipidA and TransIT-TKO (Mirus) for 24 hour. At the end of the LipidA treatment, […] of supernatant was transferred to a 384 Greiner Bio-one non-binding low volume plate and […] of IL-1a HTRF reagent (Cisbio, 62MIL1APEH) was added and incubated at room temperature overnight. The plates were read on an EnVision plate reader (PerkinElmer). Cell viability was measured by adding 20ul Cell Titer Glo to the original plate and running a luminescence read on the EnVision. The quantified IL-1a signal for each siRNA gene-targeted well was divided by the median of the negative control wells and multiplied by 100 to achieve a negative control normalized value for each well/siRNA. This normalized value was then used to generate a robust z-score by first taking the log of each value and then by subtracting the median and dividing by the […].
row,Sequence,z-score
1,GGAACAGCUGACCUACUUUTT against Ahi1,1.08 (inactive)
2,CGUGAGGUUAUGAUGUAUUTT against Gm5444,-1.3 (inactive)
3,GGAAAUUUUUCGCAUGACCTT against Ddx39b,-2.13 (active)
4,GCUUCAAUAACUGCGCAAGTT against Zkscan2,0.547 (inactive)
5,GGCCAUCGCACUUAAACUUTT against 1700123K08Rik,-0.578 (inactive)
6,GGCUGCACACAAUAUGAACTT against Mrm2,0.134 (inactive)
7,GCUCAACCCAUUCUUUGAUTT against Cep295nl,0.407 (inactive)
8,GGUUUACUUCCCAUACCUGTT against Pold1,0.701 (inactive)
9,GGCUUCAUUCGUAGGCCAUTT against Smcr8,1.64 (inactive)
10,CCAAGUGCUAAACAAGACATT against Spata31,1.06 (inactive)
11,CCCAUGUACCACUUUGUCATT against Olfr430,-2.05 (active)
12,GGACUCCUACAUGAUUGCUTT against Slc52a2,-0.362 (inactive)
13,GGAGGUCAAAGUAAACUGGTT against Tial1,2.2 (active)
14,GCCGAGAUGGUCAUAAGCUTT against Rbbp5,1.99 (inactive)
15,GGAACUGUCCGAUCUUAGATT against Prrg4,-1.88 (inactive)
16,GGAGAAAAUCAACAAGAUCTT against Ppp2r2c,-0.437 (inactive)
17,CCUAGAUGACACUUGGGUGTT against Nup35,-1.4 (inactive)
18,GGCUCUAACUGUGAGAAGATT against Dll3,-2.44 (active)
19,GGGUUUGAUCAACAGAGCCTT against Id1,-0.64 (inactive)
20,GGUCAAGAUCCGAAGCUACTT against Cntn2,-0.749 (inactive)
21,CCGAGCAAAAUCUCAAAUUTT against Mdh1,1.89 (inactive)
22,GGAAUAUCAGAAUACCAUCTT against Cnpy4,0.89 (inactive)

row,Sequence,z-score
1,GGAAGAAAUGUACAAACUGTT against Spg21,1.63 (inactive)
2,GGAAGGUCAUGUGAAUAUCTT against A930002I21Rik,-1.6 (inactive)
3,GGAUUUCUACCAGCUCGUGTT against Pop5,1.62 (inactive)
4,GGAAGCAUCUCAUUAUUCATT against Lamp2,0.0306 (inactive)
5,GCUUCCUCUUAUCAUAUAATT against Rgs13,-0.119 (inactive)
6,GGCUUCUUAUUGAUGUUGGTT against Asb13,-0.166 (inactive)
7,CCAAGGGUCACCUAUUUUUTT against Kcna5,1.97 (inactive)
8,GCUGACUUCACAUUUGGCUTT against Mms19,-0.24 (inactive)
9,GCAAAGGAGGCUUCUAUUGTT against Olfr380,-0.803 (inactive)
10,GGAUCAUGCAGACAUGCUGTT against Ggcx,-0.278 (inactive)
11,GGAAAUAUCCUAAACAGAATT against Gdpd2,-0.864 (inactive)
12,GGGAAAUGAGUUUCUACCGTT against Ebna1bp2,-0.891 (inactive)
13,AGUCAAGACCCAUAGAAAATT against Ociad2,-1.87 (inactive)
14,CCUGUUAUGACCGUUCAUGTT against Prpf4,0.551 (inactive)
15,GGUAGAAGUGAAAAAGAUATT against Bhmt,-0.386 (inactive)
16,CGUGGUUGUACAUAUUUGUTT against Trip10,0.39 (inactive)
17,GGACUAUUGUCUCAUUUGATT against Olfr1189,1.04 (inactive)
18,CCUGAUGCCAGUUAACAGUTT against Rcan1,0.516 (inactive)
19,AAGGUGCAGAGUUACACGUTT against H2-T10,1.17 (inactive)
20,GGGAAUUGCCUCAGCUAAGTT against Men1,2.95 (active)
21,GGUCCUGAUGUUGAAGGCATT against Rinl,0.647 (inactive)
22,GGCCCAUUGUUUGAGCCCATT against A530013C23Rik,-0.961 (inactive)

row,Sequence,z-score
1,CCUUAUUUAGCUAAGCAGATT against Ran,-2.95 (active)
2,GGUAUUUUGACAGAGUCGATT against Add1,-1.24 (inactive)
3,GGACCUGUGUGCUGAGUUGTT against Matn4,-1.59 (inactive)
4,GGUCAAGGCUGUCAAGUUGTT against Wdr45b,-0.13 (inactive)
5,GCAAAUCCCAUGAACAGCUTT against Nvl,-2.55 (active)
6,GGCAAUACUGGAAGGGUGUTT against Eps15,-1.03 (inactive)
7,GGGAAGAAGACUGACAAGCTT against Lars,2.03 (active)
8,GGUUUUAUGAGAAAGCAGATT against Ogfod1,0.0298 (inactive)
9,CUAAAUGCCUCCUACCUUUTT against Krtap4-16,1.89 (inactive)
10,GGCAAUAUUUCAGAACCUGTT against Tfb2m,0.44 (inactive)
11,GGACAUCAUAUUCGUUUUCTT against C130026L21Rik,1.12 (inactive)
12,GGAUAUUGAUUCAGUCAAGTT against Rac2,-1.16 (inactive)
13,GCUCAAAACAAUCCACGCCTT against 1700006J14Rik,-0.47 (inactive)
14,CGGUGAUAGUGGAGUUUGUTT against Olfr266,0.542 (inactive)
15,CGGCUUCUCUCUUUACACATT against Fosb,2.51 (active)
16,CCAUCAACCCAUCAUGUGCTT against Pitpnc1,-1.25 (inactive)
17,GGGAUGUAUUAGUGAAAGGTT against Dmpk,0.368 (inactive)
18,GAUCCUGCAUCUUUAGUGUTT against Ascl1,-0.0831 (inactive)
19,GGGAAAAUUUCCUCUGACUTT against Chia1,-2.03 (active)
20,GGAAGAAGCCUUUUGAGUGTT against Peg3,1.39 (inactive)
21,GGCUUGAGACUUAAAACGGTT against Lztfl1,0.583 (inactive)
22,GGACAAUUACAACACUCAATT against Ablim3,-0.00526 (inactive)

row,Sequence,z-score
1,GGCUUUGACCCGAAAAGAATT against Tut4,-0.0161 (inactive)
2,GCUGAUUGAACUGAAUGGATT against Slc22a21,-1.27 (inactive)
3,GCACUAAGCUUUAUUCAUCTT against Mast2,-0.0104 (inactive)
4,CCAUUCCAUGUCGAUGUCUTT against Prm2,-2.08 (active)
5,GGAAGAUCUACAUCGUGGGTT against Klhl26,0.341 (inactive)
6,GGAUUAUGGGAAUUAACUATT against Mpdz,1.06 (inactive)
7,GCACAGUACCAUAACGGCUTT against Nampt,-2.06 (active)
8,GGUUAUUUCGGGAGAUAAGTT against Nudcd1,-0.351 (inactive)
9,GAAGCAGAUACCAAAACAATT against Kir3dl1,-3.02 (active)
10,GGUUCUUGGUGAUGAUGAGTT against Pds5a,-2.6 (active)
11,GCUGCACCAUCAAUUCCCATT against Vpreb3,-1.63 (inactive)
12,GGGUCUUAUCUCGAUGAGGTT against Flt3l,-0.199 (inactive)
13,GGUCAUGGCUACUUCAUCCTT against Dok7,0.583 (inactive)
14,GGUCAUUAGUUAUUCCUACTT against Olfr600,-1.33 (inactive)
15,GGUGUCUCUGAAUGAUGGCTT against 1810009J06Rik,0.499 (inactive)
16,GGAAAUUGGCACCAUUACUTT against St3gal1,2.14 (active)
17,ACUCCUAUGAGCUAGCUGUTT against Krt42,0.919 (inactive)
18,GGUCCUGACUGGAUACCUGTT against Ece1,4.19 (active)
19,CCUCGACAUCUAAUGAAGATT against 4933405O20Rik,-1.58 (inactive)
20,GGUUCUCGGUAAAUCCUGCTT against Slc35b1,-1.07 (inactive)
21,CCUCGACUUUUAUUUGGAUTT against Smg6,-0.0389 (inactive)
22,GGUGGUUAAAUGGUUUUAATT against Prkg2,1.98 (inactive)

row,Sequence,z-score
1,CCAGAAUUGAACUUCAAGUTT against 2610008E11Rik,-0.00302 (inactive)
2,GCACUUUAAGAGACAAUGUTT against Gpr63,0.302 (inactive)
3,GGGUGAUGCCCUUGAAUCUTT against Twf2,2.48 (active)
4,GGAGUCUCCCAAAUGAAGATT against Son,-2.84 (active)
5,GGUUUAUACUCAUAACCUGTT against Kifbp,2.03 (active)
6,GGGUACAUCUAACUUGAAUTT against Tnfrsf10b,-0.411 (inactive)
7,GGUUUGAUGUUAGACAACGTT against Trim34a,0.652 (inactive)
8,GGAGAUCGACCUGUCUAUGTT against Cep164,0.988 (inactive)
9,GGCUGUUUCUGUCAUGGUUTT against Nup133,0.383 (inactive)
10,GGUGUUUGGGUACCAGUCUTT against Cyp8b1,-1.03 (inactive)
11,GGUGGUGUUAAAAUAUACUTT against Gnl3,3.07 (active)
12,GCUUCUGGUUUUCGGCUAUTT against Sfswap,0.427 (inactive)
13,CUACCUACUCCAUGUGGUGTT against Gpihbp1,-0.55 (inactive)
14,GGAAUAUGCCCAAGUUUUUTT against Ctnna1,2.86 (active)
15,GCCCAGAAUGCUCACUAAATT against Sln,0.491 (inactive)
16,GGAUGAAUAUGGUGUUUCUTT against Rnf138,-2.23 (active)
17,CCGAAGUCAAUGAAGCUCUTT against Gcsh,-2.13 (active)
18,GGGCAAAGGAAAUGGAAUCTT against Eif5,2.33 (active)
19,CCCAAAAACGUGACAUCUUTT against Inppl1,0.901 (inactive)
20,CCAAUCUUCUCCUCAAGACTT against Olfr101,-0.0712 (inactive)
